Assay [1] can be described thus: NCI Yeast Anticancer Drug Screen. Data for the rad50 strain (AID 155).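 Further: 0% = growth of vehicle-only cultures of the same strain.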 The note with it: S. cerevisiae rad50 strain growth inhibition; at 50.0 µM; stronger effect = higher value. The gist of the method:
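Yeast carrying a defined DNA repair defect were exposed to test compounds, and growth was compared with vehicle-treated controls to give percent inhibition.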

A short description of assay [2]: NCI Yeast Anticancer Drug Screen. Data for the mec2-1 strain (AID 157). The note with it: S. cerevisiae mec2-1 strain, at 50.0 µM, stronger effect = higher value. In a few lines:
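Yeast mec2-1 mutant treated with compound. Readout: growth inhibition vs vehicle controls.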

Assay [3] in a line: NCI Yeast Anticancer Drug Screen. Data for the sgs1 mgt1 strain (AID 161).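 Further: 0% = growth of cultures given vehicle only.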 The note with it: S. cerevisiae sgs1 mgt1 strain, at 50.0 µM, stronger effect = higher value. The gist of the method:
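Test agents were incubated with a DNA-repair-mutant yeast strain. Growth was then read and compared against vehicle-treated controls.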

Assay [4] can be described thus: NCI Yeast Anticancer Drug Screen. Data for the cln2 rad14 strain (AID 165).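 Further: 0% = growth equal to vehicle treated cultures.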 The note with it: S. cerevisiae cln2 rad14 strain, at 50.0 µM, stronger effect = higher value. The gist of the method:
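cln2 rad14 yeast strain; compound exposure; growth inhibition read vs vehicle controls.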

Assay [5] in a line: NCI Yeast Anticancer Drug Screen. Data for the bub3 strain (AID 167). The note with it: S. cerevisiae bub3 mutant strain, at 50.0 µM, stronger effect = higher value. The gist of the method:
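Compounds were applied to a genetically altered yeast strain carrying a cell-cycle control defect. Growth inhibition was scored against vehicle-treated controls.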

The nature of assay [6]: NCI Yeast Anticancer Drug Screen. Data for the mlh1 rad18 strain (AID 175). The note with it: S. cerevisiae mlh1 rad18 strain growth inhibition; at 50.0 µM; stronger effect = higher value. The gist of the method: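 Yeast w/ defined DNA-repair lesions; compound exposure; growth vs vehicle controls → % inhibition.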

“And” between values parts separate entries of the source, which are not always exact repeats. Identical values can stand only once. The panel holds about 79,000 compounds, 15% with a hit somewhere; the sample as a whole holds those more often. Values without a mark were called inactive. The source made the active and inactive calls. No stated cut-off is given here; in the data, active means growth inhibition above about 70%; inactive means the rest.

On to `Nc1n[nH]c(CCc2nc(N)n[nH]2)n1`, for which the growth inhibition is 22.8% in assay [1]; -12.2% in assay [2]; -18.1% in assay [3]; 7.65% in assay [4]; 11.6% in assay [5]; 4.9% in assay [6].
`COc1ccc2c(c1O)-c1cc(O)cc3c1C(C2)NCC3` (stereo not drawn): the growth inhibition in assay [1] was 13.7%; in assay [2] it was 21.8%; in assay [3], -12.5%; in assay [4] it was 7.25%; in assay [5], 8.65%; in assay [6] it was 30.9%.
For the compound `Cc1cc(N(CCCl)CCCl)ccc1C=Nc1ccccc1F`, the growth inhibition is 8.3% in assay [1]; -5.4% in assay [2]; 3.6% in assay [3]; -40.4% in assay [4]; 6.85% in assay [5]; 0.5% in assay [6].
On to `COC(CN1CCOCCOCCOCC1)CN1CCOCCOCCOCC1`, for which the growth inhibition was -9.3% in assay [1]; -6.55% in assay [2]; -29.1% in assay [3]; 15.4% in assay [4]; 14.2% in assay [5]; -17.8% in assay [6].
As for `O=c1oc2cc(O)ccc2c(O)c1C(c1cccnc1)c1c(O)c2ccc(O)cc2oc1=O`, the growth inhibition is 0.75% in assay [1]; 1.25% in assay [2]; 11.7% in assay [3]; -0.05% in assay [4]; -0.5% in assay [5]; -80.5% in assay [6].
In the case of `CCSCCC(N)C(=O)O` (stereo not drawn), the growth inhibition is 0.15% and -21.3% in assay [1]; -13.9% and -15% in assay [2]; -37.8% and -2% in assay [3]; -70.4% and -32.9% in assay [4]; -19.9% and 6.05% in assay [5]; -13.2% and -28.6% in assay [6].
As for `C[N+](C)(C)Cc1ccc2ccccc2c1Br`, the growth inhibition in assay [1] was 30.3%; in assay [2] it was 7.05%; in assay [3] it was 10.2%; in assay [4], 10.3%; in assay [5], 0.2%; in assay [6], 20.6%.
For the compound `C[C@H]1C(=O)O[C@@H]2CCN3CC=C(COC(=O)[C@](C)(O)[C@@]1(C)O)[C@H]23`, the growth inhibition in assay [1] was -4.7%; in assay [2], -4.2%; in assay [3], 11.9%; in assay [4], -2.85%; in assay [5], -9.6%; in assay [6], -44.1%.
For the compound `COP(=O)(OC)OC1C(=O)NC(=O)NC1=O`, the growth inhibition in assay [1] was 12.3%; in assay [2], 0.25%; in assay [3], -4.15%; in assay [4], 14.2%; in assay [5] it was 7.2%; in assay [6], 17.9%.
Take `O=C1OC(=O)C2C3C=CC(O3)C12` (stereo not drawn): the growth inhibition is -9.15% and -16.2% and 22.6% in assay [1]; -14.2% and -0.8% and -0.1% in assay [2]; -25.2% and 3.95% and 14.6% in assay [3]; 6% and 1.55% and 10.6% in assay [4]; -42.2% and -28.7% and 6.3% in assay [5]; -6.4% and -16.8% and 19.6% in assay [6].
As to `O=C([O-])Cc1ccccc1.O=[N+]([O-])O.[Co+3].[NH2-].[NH2-].[NH2-].[NH2-].[NH2-]`, the growth inhibition in assay [1] is 13.1%; in assay [2], 12.5%; in assay [3], 21.3%; in assay [4], 11.9%; in assay [5] it was 14.8%; in assay [6] it was -5.9%.
Turning to `CCC(C)CC(C)N` (stereo not drawn), the growth inhibition in assay [1] is 0.6%; in assay [2] it was 2.7%; in assay [3] it was 14.5%; in assay [4] it was 2.65%; in assay [5] it was -2.45%; in assay [6] it was 9.15%.
`CC1(C)N=C(N)N=C(N)N1c1cccc(CCC(=O)Nc2ccc[n+](Cc3ccc(S(=O)(=O)F)cc3)c2)c1`: the growth inhibition in assay [1] was -1.3%; in assay [2], -8.35%; in assay [3], 13.4%; in assay [4] it was -17.8%; in assay [5] it was -9.55%; in assay [6] it was -11.9%.
Turning to `CN1Cc2cc3cc4c(cc3nc2N(C)C1)OCCO4`, the growth inhibition in assay [1] is 1.5%; in assay [2] it was 12.2%; in assay [3] it was -1.5%; in assay [4], 11.4%; in assay [5], 8.9%; in assay [6], 15.1%.
As to `CC(=O)CC(C)=O.CC(=O)CC(C)=O.CC(=O)CC(C)=O.[Sm]`, the growth inhibition was 53% in assay [1]; 13.8% in assay [2]; 37.1% in assay [3]; 31.9% in assay [4]; 9.1% in assay [5]; 33.8% in assay [6].
Take `ClCCN(CCCl)Cc1c2ccccc2cc2c1ccc1ccccc12`: the growth inhibition is 48.5% in assay [1]; 9.2% in assay [2]; 46.8% in assay [3]; -38.3% in assay [4]; -2.5% in assay [5]; 65.5% in assay [6].
As for `CP1(=O)CCC23CCCCC21O3` (stereo not drawn), the growth inhibition in assay [1] is 7.9%; in assay [2] it was -34.8%; in assay [3] it was -2.3%; in assay [4] it was -20.8%; in assay [5] it was 11.7%; in assay [6], -4.25%.
As for `NC(=O)c1ccc([As](O)O)cc1N`, the growth inhibition in assay [1] is -0.05%; in assay [2], -4.9%; in assay [3] it was -12.5%; in assay [4] it was -4.75%; in assay [5] it was -11.5%; in assay [6], -9.1%.
For the compound `COc1cc(C2c3cc4c(cc3C(O)[C@H]3COC(=O)C23)OCO4)cc(OC)c1O` (stereo partly drawn), the growth inhibition is -38.8% in assay [1]; -50.8% in assay [2]; -27.1% in assay [3]; -1.8% in assay [4]; -13.9% in assay [5]; 38.6% in assay [6].
Turning to `O=C(c1ccccc1)C1C(c2ccccc2)N1Cc1ccccc1` (stereo not drawn), the growth inhibition in assay [1] is 0.35%; in assay [2], 12.2%; in assay [3], 10.2%; in assay [4], 6.15%; in assay [5], 9.65%; in assay [6], -2.9%.
Consider `COc1ccc(C(C)N)cc1` (stereo not drawn), for which the growth inhibition in assay [1] is -47.4%; in assay [2] it was -5.3%; in assay [3] it was -10.4%; in assay [4] it was -11.2%; in assay [5] it was -4.3%; in assay [6] it was -2.9%.
With `Nc1ccc([N+](=O)[O-])cc1[N+](=O)[O-]`, the growth inhibition in assay [1] is -24.9%; in assay [2], 5.4%; in assay [3], -21.2%; in assay [4] it was -8.8%; in assay [5] it was 0.6%; in assay [6], 11%.
Regarding `CCCC[As](=O)(O)C(C)C`, the growth inhibition in assay [1] was 5%; in assay [2], 9.25%; in assay [3] it was 2.5%; in assay [4] it was 16%; in assay [5], 6.95%; in assay [6], 14.1%.
As for `CC(CC(C#N)(c1ccccc1)c1ccccc1)[N+]1(C)CCCCCCC1` (stereo not drawn), the growth inhibition in assay [1] is 11.9%; in assay [2], 1.2%; in assay [3], 2.85%; in assay [4] it was 1.65%; in assay [5], 1.35%; in assay [6], 19%.
Consider `COc1cc([C@@H]2c3cc4c(cc3C[C@H]3COC(=O)[C@@H]32)OCO4)cc(OC)c1OC`, for which the growth inhibition is 5.2% in assay [1]; -3.05% in assay [2]; 10.2% in assay [3]; 27.6% in assay [4]; 24.4% in assay [5]; 13.6% in assay [6].
For `Cc1ccccc1-n1c(CCl)nc2ccc(Br)cc2c1=O`, the growth inhibition in assay [1] is 18.4%; in assay [2], 2.6%; in assay [3], 12.6%; in assay [4] it was 6.05%; in assay [5], 1.35%; in assay [6] it was 27.1%.
Consider `O=C1C2CCC(C2)[CH]1[Hg][Cl]` (stereo not drawn), for which the growth inhibition in assay [1] was 99.4% (active); in assay [2] it was 99.7% (active); in assay [3] it was 99.5% (active); in assay [4], 99% (active); in assay [5] it was 99.3% (active); in assay [6], 99.5% (active).
Consider `Cc1ccc(SP(=S)(Sc2ccc(C)cc2)Sc2ccc(C)cc2)cc1`, for which the growth inhibition in assay [1] was 11.7%; in assay [2], -65.8%; in assay [3] it was -4.15%; in assay [4], -29.9%; in assay [5] it was -12.2%; in assay [6], 10%.
Consider `O=C(CC(=O)C(=O)Nc1ccccc1)CC(c1ccccc1)c1c(O)c2ccccc2oc1=O` (stereo not drawn), for which the growth inhibition is 9% in assay [1]; 5.3% in assay [2]; 26.4% in assay [3]; 12.6% in assay [4]; 1.4% in assay [5]; 18.5% in assay [6].
Turning to `CN(C)C(=S)Oc1ccc(S(=O)(=O)F)cc1`, the growth inhibition in assay [1] is 34.2%; in assay [2], 17.2%; in assay [3], 14.6%; in assay [4], 22.6%; in assay [5] it was 8.65%; in assay [6] it was 20.9%.
`N#C[C@H](OC1OC(COC2OC(CO)C(O)C(O)C2O)C(O)C(O)C1O)c1ccccc1` (stereo partly drawn): the growth inhibition was -34.5% in assay [1]; -34.6% in assay [2]; -20.6% in assay [3]; -1.3% in assay [4]; -29.1% in assay [5]; -28.1% in assay [6].
Consider `[Cl][Pt][Cl].[NH-]NC(=O)c1ccncc1`, for which the growth inhibition is 8.65% in assay [1]; 5.8% in assay [2]; -3.55% in assay [3]; -17.1% in assay [4]; 2.35% in assay [5]; -2% in assay [6].
Consider `CC(C)Oc1ccccc1OC(=O)N(C)C=O`, for which the growth inhibition in assay [1] was -15.9%; in assay [2], -2.7%; in assay [3], -6.8%; in assay [4], -18%; in assay [5], -17.3%; in assay [6], -15.4%.
For `C/C(=N\N1CN(C(C)C(=O)O)P(N(CCO)CCO)N=C1N)c1cccs1` (stereo not drawn), the growth inhibition in assay [1] was -5.45%; in assay [2], -11.2%; in assay [3], 5.85%; in assay [4], -18.6%; in assay [5] it was 7.95%; in assay [6], -8.4%.
On to `c1cc2c3c(cccc3c1)CC2`, for which the growth inhibition in assay [1] was -22.4%; in assay [2], 35.4%; in assay [3], -0.65%; in assay [4], -16.3%; in assay [5] it was 44.4%; in assay [6] it was -14.6%.
As for `COC(=O)C1C2CCCN2OC1(C)CO` (stereo not drawn), the growth inhibition was -2.6% in assay [1]; 12.5% in assay [2]; 12.4% in assay [3]; 2.45% in assay [4]; 12.9% in assay [5]; 2.1% in assay [6].
Turning to `O=C(O)/C=C\c1c[nH]c2ccccc12` (tested in a mixture with another compound), the growth inhibition is -3.3% in assay [1]; -7.35% in assay [2]; -13.4% in assay [3]; 0.95% in assay [4]; -10.8% in assay [5]; -12.2% in assay [6].
Take `COc1ccc(C(N)Cc2cc(OC)c(OC)c(OC)c2)cc1` (stereo not drawn): the growth inhibition in assay [1] was -14.9%; in assay [2], 6.1%; in assay [3] it was 2.9%; in assay [4] it was -10.5%; in assay [5], 7.8%; in assay [6], -8.6%.
